Compound activity (PubChem)
Only some compounds are listed: those with a hit (about 0.52% of all), similar ones and a draw of the others.
Epigenetic derep: Quantitative High-Throughput Screen for Regulators of Epigenetic Control. murine LDR cells, GFP reporter derepression, 30 h. Potency, µM (highest dose often 53.9 µM), without a hit: top-dose GFP activation, most hits filed as activators. 0.2% of 280,000 active. AID 1865, 2009; also: % of control where 0% means no effect; nearly all actives have a fitted effect of over 60% in size
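GFP-positive cell count by laser-scanning cytometry (objects 20–120 um) after 30 h, 37 C compound exposure of murine LDR cells; reporter is CMV-GFP integrated at a silenced locus, inducible by HDAC or DNMT inhibitors.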
PINK1 modulator: A Quantitative High throughput Screen to Identify Chemical Modulators of PINK1 Expression; Potency, µM (doses to about 76.6 µM), for the others: top-dose activation (PINK1 increase), usual class: activators; PINK1 immunofluorescence, high-content cytometry, 24 h; 0.2% of 410,000 active; AID 624263, 2012; active = well fitted activation curve with a large enough effect; inconclusive = small, poorly fitted or top-dose-only effect; cell line not stated here; also: % of control where 0% means no effect; nearly all actives have a fitted effect of over 65% in size
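Fluorescence from anti-PINK1 antibody, together with nuclear and cell stains, was scanned on a laser-scanning cytometer. Before staining, stable-line cells were incubated 24 hours with compounds at 5 concentrations; primary antibody 12 h at 10 degrees C.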
Vif-APOBEC3G blk: qHTS for Inhibitors of Vif-A3G Interactions: qHTS | HeLa A3G-eYFP + Vif (tagged APOBEC3G with the HIV-1 protein that degrades it), YFP fluorescence, overnight | DNA dC->dU-editing enzyme APOBEC-3G (Homo sapiens), Q9HC16 | Potency, µM (doses to about 46.1 µM), without a hit: at the top dose activity, negative = active, hits mostly inhibitors | 0.076% of 410,000 active | AID 602310, 2012; also: % is scaled to controls: 0 for no effect and ±100 for the full control effect; nearly all actives have a fitted effect of over 60% in size
Target sequence (Q9HC16 whole entry, looked up): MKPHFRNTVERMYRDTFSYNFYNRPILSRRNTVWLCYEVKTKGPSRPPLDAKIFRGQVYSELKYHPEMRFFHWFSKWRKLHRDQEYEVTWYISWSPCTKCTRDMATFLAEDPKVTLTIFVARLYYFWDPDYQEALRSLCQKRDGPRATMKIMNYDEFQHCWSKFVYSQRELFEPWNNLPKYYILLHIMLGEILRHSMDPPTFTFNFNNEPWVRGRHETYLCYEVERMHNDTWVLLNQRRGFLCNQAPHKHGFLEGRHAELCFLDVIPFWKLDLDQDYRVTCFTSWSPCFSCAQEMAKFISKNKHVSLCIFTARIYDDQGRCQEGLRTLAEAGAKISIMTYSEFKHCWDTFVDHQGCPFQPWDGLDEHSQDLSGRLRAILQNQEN
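HeLa cells stably expressing Vif and C-terminally eYFP-tagged A3G, seeded overnight at 37 deg C, then exposed to compound by pintool overnight at 37 deg C. Rise in yellow fluorescence (Ex 488/Em 500-530, Acumen) marks blocked Vif-driven A3G degradation.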
Vif-A3F inh: qHTS for Inhibitors of Vif-A3F Interactions: qHTS; HeLa A3F-eYFP + Vif (tagged APOBEC3F with the HIV-1 protein that degrades it), YFP fluorescence increase; Potency, µM (titrated, usually from 46.1 µM), inactives show top-dose activity, negative = active; 0.2% of 390,000 active; also: % of control where 0% means no effect; nearly all actives have a fitted effect of over 65% in size
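HeLa cells stably expressing Vif plus C-terminally eYFP-tagged A3F were seeded, incubated overnight at 37 deg C, dosed with compound, incubated overnight again at 37 deg C. Yellow fluorescence (Ex 488/Em 500-530) reported blocked Vif-mediated A3F-eYFP degradation.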
An asterisk follows results filed as active; i = inactive; ? = inconclusive; . = not tested or not shown; [ ] = dose if it differs, or a comment. Unless noted, calls follow the shape of the dose curve; as a rule, active = well fitted curve in the direction sought with a large enough effect; inconclusive = small, poorly fitted or top-dose-only effect, or another doubt; inactive = no such curve, though single readings can be large; an effect the other way counts as inactive or inconclusive. Potency is read from the fitted curve at half-maximal effect.

SMILES	Epigenetic derep	PINK1 modulator	Vif-APOBEC3G blk	Vif-A3F inh
S=C(Nc1ccccc1)Nc1nccs1	13µM*	5%	-22%	-21%
COc1ccc(-n2c(-c3ccc(Cl)cc3)c[n+]3c2CCc2ccccc2-3)cc1	1%	32µM*	7%	-33%
CCOc1ccccc1NC(=O)c1cc(C(=O)c2cc(Br)ccc2O)coc1=N	1%	?	-14%	3%
CN(C)c1ccc(/C=C2\SC(=S)N(Nc3ncc(C(F)(F)F)cc3Cl)C2=O)cc1	14µM*	18µM*	?	10µM*
O=C(NCC1Cc2cccc(-c3cnccn3)c2O1)c1ccc2c(c1)OCCO2 (stereo unspecified)	.	0%	.	.
Oc1ccc(/C=N\Nc2nncc(-c3ccccc3)n2)cc1	3%	3%	11µM*	-14%
CC(NC(=O)c1cc2ccccc2o1)C(=O)O (stereo unspecified)	1%	-1%	1%	1%
Cc1ncc(-c2ccc(F)cc2)c(C2CCCN(Cc3cccc(O)c3)C2)n1 (stereo unspecified)	.	1%	.	.
CC(=O)OCCNc1cc(N2CCN(C)CC2)c2noc3c2c1C(=O)c1ccccc1-3	2%	3%	?	?
CC(C)(C)c1csc(NC(=O)c2ccccc2O)n1	.	28µM*	-2%	11%
OC1(c2ccc3c(c2)CN(Cc2ccccn2)CCO3)CCN(c2ccccc2F)CC1	.	1%	.	.
CCOC(=O)C(C(=O)OCC)c1cc(Br)c2noc3c2c1C(=O)c1ccccc1-3	3.5µM*	1%	-9%	?
COC(=O)c1ccc(C(=O)N2CCc3c(C(=O)NC(C)c4ccco4)c(OC)cc(=O)n3CC2)cc1 (stereo unspecified)	.	0%	.	.
O=C(NC1CCCCC1)C(c1ccccc1F)N(Cc1ccco1)C(=O)Cn1nnc2ccccc21 (stereo unspecified)	-1%	6%	-8%	-15%
O=C(Cc1c[nH]c2ccccc12)N1CCC(n2c(C3CCCO3)nc3cc(C(F)(F)F)ccc32)CC1 (stereo unspecified)	.	0%	.	.
CN(C)c1ccc(/C=C/c2ccnc3c(Cl)ccc(Cl)c23)cc1	.	11%	3.5µM*	.
COc1ccc(CN2CCCC(n3cc(C(=O)NC4CCCC4)nn3)C2)c(O)c1 (stereo unspecified)	.	3%	.	.
CCN(CC)c1ccc(/C=C(\C#N)c2nc(-c3cccs3)c(NC(C)=O)s2)cc1	1.6µM*	.	.	.
COc1ccc(N2CCN(C(=O)c3ccc(Cn4nc(C)c([N+](=O)[O-])c4C)o3)CC2)cc1	.	1%	-12%	-25%
O=C1NC(=Nc2ccccc2Cl)S/C1=C\c1cc([N+](=O)[O-])ccc1O	.	2%	13µM*	?
Cc1c(C(=O)N2CC3CCC2C3)sc2ncnc(NCc3ccco3)c12 (stereo unspecified)	.	0%	.	.
Cc1ccn2c(Nc3ccc4c(c3)OCO4)c(-c3ccccn3)nc2c1	1%	40µM*	-2%	4%
CCC(CO)[n+]1c(C)cc(/C=C2\Sc3ccccc3N2Cc2ccccc2)cc1C (stereo unspecified)	?	11µM*	13µM*	11µM*
CO[C@H]1[C@H](NC(=O)c2ccsc2)c2ccccc2C12CCN(Cc1cc(Cl)ccc1O)CC2	.	0%	.	.
O=C(Nc1cccc(Cl)c1)C1C2CCC3C(CCC21)C3(Cl)Cl (stereo unspecified)	0%	22µM*	0%	-21%
SMILES	Epigenetic derep	PINK1 modulator	Vif-APOBEC3G blk	Vif-A3F inh
COc1ccc(CNC(=O)c2ccc(Cn3nc(C)c([N+](=O)[O-])c3C)o2)cc1	4.5µM*	-1%	-9%	7%
Cc1[nH]c2ccccc2c1/C=N/Nc1ccc([N+](=O)[O-])cc1S(=O)(=O)Nc1ccc(Cl)cc1	?	7%	-8%	?
O=C(NCc1nnc2n1CCN(Cc1cccc(Cl)c1)CC2)c1cccc(F)c1	.	3%	.	.
CCOC(=O)c1ccc(NC(=S)Nc2cccc(N)n2)cc1	-6%	3%	4%	-33%
CCOc1ccc2cc(-c3nnc(Nc4ccccc4F)s3)c(=O)oc2c1	3.5µM*	0%	6%	?
CCCSc1ncc(Cl)c(C(=O)Nc2sc3c(c2C(N)=O)CCCC3)n1	?	8.9µM*	7.1µM*	.
CCCCCCN1C[C@@H](n2cc(-c3ccc(F)cc3)nn2)[C@H](O)C[C@@H]1c1ccc(Cl)cc1	.	?	-21%	-15%
COc1ccccc1CN1CCC(n2cc(C(=O)N3CCCCC3)nn2)CC1	.	0%	.	.
CC(OC(=O)c1cc(Br)ccc1O)C(=O)Nc1ccc(S(=O)(=O)N2CCCC2)cc1 (stereo unspecified)	.	16µM*	-3%	1%
CC(=O)Nc1ccc2nc(NC(=O)c3ccc([N+](=O)[O-])o3)sc2c1	.	2%	13µM*	5%
O=C(N/N=C/c1ccccn1)c1cc(-c2ccc(Br)cc2)nc2ccccc12	?	-1%	-3%	-1%
CN(C)c1ccc(/C=C/c2cc[n+]([O-])cc2)cc1	0%	.	.	.
O=C(/C=C/c1ccc(F)cc1)NCC1Cc2cccc(-c3ncccn3)c2O1 (stereo unspecified)	.	1%	.	.
Cn1ccc(C(=O)NCC2CCC3(CCN(Cc4cc(F)cc(F)c4)CC3)O2)n1 (stereo unspecified)	.	0%	.	.
COc1ccc2c(c1OC)C(=O)N(c1cccc(C(F)(F)F)c1)C2	0%	3.2µM*	-2%	-12%
COC(=O)[C@@H]1C[C@@H](NC(=O)c2cccc3c(C)c(C)[nH]c23)CN1Cc1cccc2ccccc12	.	1%	.	.
Nc1ncnc2c1ncn2[C@@H]1O[C@H](CNCc2ccc(OCc3ccccc3)cc2)[C@@H](O)[C@H]1O	.	0%	22µM*	-13%
S=C(NC1CCCCC1)N(CCc1ccccc1)CCc1ccccc1	-1%	4%	-1%	7.1µM*
Cc1cc(C)nc(S[C@H]2C[C@@H](C(=O)N3CCN(c4ccccc4F)CC3)N(Cc3ccccc3F)C2)n1	.	1%	.	.
Cc1oc(-c2ccccc2NC(=O)C2CCC2)nc1CNC(=O)c1ccccn1	.	2%	.	.
CCn1c(C)cs/c1=N\S(=O)(=O)c1ccccc1	.	1%	1%	-5%
c1ccc(-c2n[nH]c(-c3ccccn3)n2)nc1	1%	1%[38.3 µM]	0%	1%
COc1cc(N2CCCC2)c(OC)cc1/C=C(/C#N)c1ccc(Br)cc1	3.2µM*	21%	?	4µM*
CCOC(=O)c1ccc(Nc2nnc(C(C)(C)C)c(=O)[nH]2)cc1	?	25µM*	-15%	3%
N=c1ccn(Cc2ccc(Cl)c(Cl)c2)cc1	0%	40µM*	-3%	7%
COc1ccc2nc3ccccc3nc2c1NC(=O)c1ccc(Cl)cc1	?	?	-11%	11µM*
CCCN1C=CC(=CC=C(C#N)C#N)C=C1	1%	?	13µM*	?
O=C(NCc1ccccc1Cl)c1ccc(Nc2nc3ccccc3n3nnnc23)cc1	10µM*	0%	-14%	?
CCC(=O)NC(c1ccccc1OC)c1ccc2cccnc2c1O (stereo unspecified)	3.5µM*	2%[38.3 µM]	-6%	0%
O=C(O)c1ccc2oc(=O)c(S(=O)(=O)c3ccc(F)cc3)cc2c1	.	-1%	-2%	7%
